The panel holds about 79,000 compounds, 15% with a hit somewhere; the sample as a whole holds those more often. The source made the active and inactive calls. No stated cut-off is given here; in the data, active means growth inhibition above about 70%; inactive means the rest.
Assays:
[1] = NCI Yeast Anticancer Drug Screen. Data for the wt1 strain (AID 149);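 further: 0% = growth of vehicle-treated wt1 cultures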; settings: S. cerevisiae wt1 strain (SPY 50644) growth inhibition, stronger effect = higher value
Outline: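 Yeast wt1 strain exposed to compounds; growth inhibition measured relative to vehicle-treated controls.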

[2] = NCI Yeast Anticancer Drug Screen. Data for the rad50EPP+ strain (AID 151);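 further: 0% = growth of vehicle-treated control cultures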; settings: S. cerevisiae rad50 mutant strain, stronger effect = higher value
Outline: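 Yeast strain carrying rad50 alteration (rad50EPP+) exposed to compounds; growth inhibition measured relative to vehicle-treated controls.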

[3] = NCI Yeast Anticancer Drug Screen. Data for the rad50 strain (AID 155);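 further: 0% = growth of vehicle-only cultures of the same strain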; settings: S. cerevisiae rad50 strain growth inhibition, stronger effect = higher value
Outline: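 Yeast carrying a defined DNA repair defect were exposed to test compounds, and growth was compared with vehicle-treated controls to give percent inhibition.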

[4] = NCI Yeast Anticancer Drug Screen. Data for the mec2-1 strain (AID 157); settings: S. cerevisiae mec2-1 strain, stronger effect = higher value
Outline: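 mec2-1 yeast strain, carrying an alteration in DNA damage repair or cell cycle control, was exposed to compounds; growth inhibition was measured relative to vehicle-treated controls.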

[5] = NCI Yeast Anticancer Drug Screen. Data for the rad14 strain (AID 159);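 further: 0% = growth of vehicle-treated control cultures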; settings: S. cerevisiae rad14 strain growth inhibition, stronger effect = higher value
Outline: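 Yeast cells carrying a defined DNA-repair defect were exposed to compounds, and growth inhibition was calculated relative to vehicle-treated control cultures.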

[6] = NCI Yeast Anticancer Drug Screen. Data for the sgs1 mgt1 strain (AID 161);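 further: 0% = growth of cultures given vehicle only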; settings: S. cerevisiae sgs1 mgt1 strain, stronger effect = higher value
Outline: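 This yeast growth screen uses a strain with defined DNA-repair lesions; compound-treated growth is compared with vehicle-treated growth.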

[7] = NCI Yeast Anticancer Drug Screen. Data for the CLN2oe strain (AID 163);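 further: 0% = growth of vehicle-only control cultures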; settings: S. cerevisiae CLN2oe strain, stronger effect = higher value
Outline: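 Yeast cells carrying a defined cell-cycle control alteration were exposed to test compounds. Growth inhibition was scored against vehicle-treated control cultures.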

[8] = NCI Yeast Anticancer Drug Screen. Data for the cln2 rad14 strain (AID 165);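 further: 0% = growth equal to vehicle treated cultures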; settings: S. cerevisiae cln2 rad14 strain, stronger effect = higher value
Outline: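 Yeast carrying cln2 and rad14 alterations (cell cycle control and DNA damage repair) were exposed to compounds. Growth inhibition was measured against vehicle-treated controls.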

[9] = NCI Yeast Anticancer Drug Screen. Data for the bub3 strain (AID 167); settings: S. cerevisiae bub3 mutant strain, stronger effect = higher value
Outline: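 Compounds were applied to a genetically altered yeast strain carrying a cell-cycle control defect. Growth inhibition was scored against vehicle-treated controls.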

[10] = NCI Yeast Anticancer Drug Screen. Data for the wt2 strain (AID 169);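 further: 0% = growth of vehicle-treated yeast cultures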; settings: S. cerevisiae wt2 strain growth inhibition, stronger effect = higher value
Outline: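 Yeast cells were exposed to test compounds, and growth inhibition was measured relative to vehicle-treated controls.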

[11] = NCI Yeast Anticancer Drug Screen. Data for the mlh1 strain (AID 171);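 further: 0% = growth of vehicle-treated control cultures of the same strain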; settings: S. cerevisiae mlh1 strain growth inhibition, stronger effect = higher value
Outline: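 Yeast carrying a defined genetic alteration in DNA damage repair or cell cycle control were exposed to test compounds. Growth inhibition was measured relative to vehicle-treated controls.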

[12] = NCI Yeast Anticancer Drug Screen. Data for the sgs1 strain (AID 173);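 further: 0% = growth of vehicle-only control cultures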; settings: S. cerevisiae sgs1 mutant, stronger effect = higher value
Outline: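 Yeast mutant strains carrying defined defects in DNA damage repair or cell cycle control were exposed to test compounds. Growth inhibition was scored against vehicle-treated controls.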

[13] = NCI Yeast Anticancer Drug Screen. Data for the mlh1 rad18 strain (AID 175); settings: S. cerevisiae mlh1 rad18 strain growth inhibition, stronger effect = higher value
Outline: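 Growth inhibition of the yeast strain was measured after compound exposure and expressed relative to vehicle-treated controls. The strain carries defined defects in DNA damage repair.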

[14] = NCI Yeast Anticancer Drug Screen. Data for the rad18 strain (AID 177); settings: S. cerevisiae rad18 mutant growth inhibition, stronger effect = higher value
Outline: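 Yeast carrying a defined DNA damage repair alteration were exposed to compounds. Growth inhibition was expressed relative to vehicle-treated controls.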

[15] = at 5.0 µM (retest, dose inferred, filed as 0.5)
[16] = at 50.0 µM (retest, dose inferred, filed as 5.0)

Measured: growth inhibition

CNc1ccc2[nH]c3ccccc3c2c1
active: [3]; at 50.0 µM 90% | [5]; at 100.0 µM 80% | [6]; at 50.0 µM 80.9% | [12]; at 100.0 µM 83% | [13]; [16] 77% | [13]; at 50.0 µM 82.7% | [14]; at 100.0 µM 85%
inactive: [1]; at 1.2 µM 0% | [1]; at 3.7 µM 0% | [1]; at 11.0 µM 1% | [1]; at 33.0 µM -4% | [1]; at 100.0 µM 28% | [2]; at 1.2 µM 1% | [2]; at 3.7 µM -2% | [2]; at 11.0 µM -4% | [2]; at 33.0 µM 26% | [2]; at 100.0 µM 65% | [3]; at 1.2 µM -1% | [3]; at 3.7 µM -2% | [3]; [15] 7% | [3]; at 11.0 µM -2% | [3]; at 33.0 µM 1% | [3]; [16] 25% | [3]; at 100.0 µM 58% | [4]; at 1.2 µM -1% | [4]; at 3.7 µM 1% | [4]; [15] -1% | [4]; at 11.0 µM 0% | [4]; at 33.0 µM 1% | [4]; [16] -5% | [4]; at 50.0 µM 62.9% | [4]; at 100.0 µM 59% | [5]; at 1.2 µM -3% | [5]; at 3.7 µM -5% | [5]; at 11.0 µM -3% | [5]; at 33.0 µM 4% | [6]; [15] -11% | [6]; [16] 13% | [7]; at 1.2 µM -6% | [7]; at 3.7 µM -7% | [7]; at 11.0 µM 0% | [7]; at 33.0 µM -5% | [7]; at 100.0 µM 52% | [8]; [15] -14% | [8]; [16] 20% | [8]; at 50.0 µM 15.2% | [9]; at 1.2 µM -4% | [9]; at 3.7 µM -7% | [9]; [15] -11% | [9]; at 11.0 µM -8% | [9]; at 33.0 µM -10% | [9]; [16] -4% | [9]; at 50.0 µM 66.6% | [9]; at 100.0 µM 54% | [10]; at 1.2 µM -1% | [10]; at 3.7 µM -1% | [10]; at 11.0 µM 3% | [10]; at 33.0 µM 5% | [10]; at 100.0 µM 59% | [11]; at 1.2 µM 3% | [11]; at 3.7 µM 1% | [11]; at 11.0 µM 0% | [11]; at 33.0 µM 1% | [11]; at 100.0 µM 65% | [12]; at 1.2 µM 0% | [12]; at 3.7 µM 4% | [12]; at 11.0 µM 3% | [12]; at 33.0 µM 11% | [13]; [15] -20% | [14]; at 1.2 µM 2% | [14]; at 3.7 µM 0% | [14]; at 11.0 µM -11% | [14]; at 33.0 µM 18%

O=Cn1c2ccccc2c2ccccc21
active: [2]; at 100.0 µM 91% | [3]; [16] 90% | [3]; at 100.0 µM 82% | [4]; [16] 90% | [8]; [16] 74% | [13]; [16] 97% | [13]; at 50.0 µM 70.8%
inactive: [1]; at 1.2 µM -16% | [1]; at 3.7 µM -14% | [1]; at 11.0 µM -8% | [1]; at 33.0 µM -7% | [1]; at 100.0 µM 23% | [2]; at 1.2 µM -54% | [2]; at 3.7 µM -27% | [2]; at 11.0 µM 0% | [2]; at 33.0 µM 10% | [3]; at 1.2 µM -42% | [3]; at 3.7 µM -4% | [3]; [15] 63% | [3]; at 11.0 µM 9% | [3]; at 33.0 µM -1% | [3]; at 50.0 µM 64.2% | [4]; at 1.2 µM -51% | [4]; at 3.7 µM -30% | [4]; [15] 57% | [4]; at 11.0 µM -33% | [4]; at 33.0 µM -23% | [4]; at 50.0 µM 44.4% | [4]; at 100.0 µM 31% | [5]; at 1.2 µM -32% | [5]; at 3.7 µM -20% | [5]; at 11.0 µM -19% | [5]; at 33.0 µM -20% | [5]; at 100.0 µM 25% | [6]; [15] -16% | [6]; [16] 46% | [6]; at 50.0 µM 33.5% | [7]; at 1.2 µM -12% | [7]; at 3.7 µM -15% | [7]; at 11.0 µM 1% | [7]; at 33.0 µM -21% | [7]; at 100.0 µM 39% | [8]; [15] 59% | [8]; at 50.0 µM 20.6% | [9]; at 1.2 µM -26% | [9]; at 3.7 µM -8% | [9]; [15] 42% | [9]; at 11.0 µM 13% | [9]; at 33.0 µM -21% | [9]; [16] 66% | [9]; at 50.0 µM 60.9% | [9]; at 100.0 µM 60% | [10]; at 1.2 µM -12% | [10]; at 3.7 µM -21% | [10]; at 11.0 µM -7% | [10]; at 33.0 µM -18% | [10]; at 100.0 µM 46% | [11]; at 1.2 µM -18% | [11]; at 3.7 µM -17% | [11]; at 11.0 µM 4% | [11]; at 33.0 µM -2% | [11]; at 100.0 µM 65% | [13]; [15] 54% | [14]; at 1.2 µM -41% | [14]; at 3.7 µM -32% | [14]; at 11.0 µM -26% | [14]; at 33.0 µM -21% | [14]; at 100.0 µM 65%

O=C(Cc1ccccc1)c1ccc(O)cc1
inactive: [1]; at 1.2 µM -20% | [1]; at 3.7 µM -8% | [1]; at 11.0 µM 5% | [1]; at 33.0 µM 63% | [2]; at 1.2 µM 11% | [2]; at 3.7 µM 10% | [2]; at 11.0 µM -3% | [2]; at 33.0 µM 40% | [3]; at 1.2 µM -15% | [3]; at 3.7 µM -21% | [3]; at 11.0 µM 17% | [4]; at 1.2 µM -24% | [4]; at 3.7 µM -15% | [4]; at 11.0 µM 20% | [5]; at 1.2 µM -13% | [5]; at 3.7 µM -25% | [5]; at 11.0 µM -5% | [5]; at 33.0 µM 62% | [6]; [15] 1% | [7]; at 1.2 µM 5% | [7]; at 3.7 µM 15% | [7]; at 11.0 µM 22% | [7]; at 33.0 µM 53% | [8]; [15] 36% | [8]; at 50.0 µM 62.6% | [9]; at 1.2 µM -11% | [9]; at 3.7 µM -14% | [9]; [15] 44% | [9]; at 11.0 µM 24% | [9]; at 33.0 µM 69% | [10]; at 1.2 µM -10% | [10]; at 3.7 µM -17% | [10]; at 11.0 µM -10% | [10]; at 33.0 µM 58% | [11]; at 1.2 µM -13% | [11]; at 3.7 µM 0% | [11]; at 11.0 µM 23% | [11]; at 33.0 µM 68% | [12]; at 1.2 µM -15% | [12]; at 3.7 µM -39% | [12]; at 11.0 µM -5% | [12]; at 33.0 µM 59% | [13]; [15] 56% | [14]; at 1.2 µM -34% | [14]; at 3.7 µM -41% | [14]; at 11.0 µM -11% | [14]; at 33.0 µM 69%
active: [1]; at 100.0 µM 87% | [2]; at 100.0 µM 71% | [3]; [15] 81% | [3]; at 33.0 µM 74% | [3]; [16] 99% | [3]; at 50.0 µM 83.5% | [3]; at 100.0 µM 85% | [4]; [15] 78% | [4]; at 33.0 µM 70% | [4]; [16] 98% | [4]; at 50.0 µM 91.5% | [4]; at 100.0 µM 91% | [5]; at 100.0 µM 89% | [6]; [16] 88% | [6]; at 50.0 µM 94.2% | [7]; at 100.0 µM 85% | [8]; [16] 90% | [9]; [16] 97% | [9]; at 50.0 µM 92.7% | [9]; at 100.0 µM 89% | [10]; at 100.0 µM 87% | [11]; at 100.0 µM 89% | [12]; at 100.0 µM 88% | [13]; [16] 99% | [13]; at 50.0 µM 86.1% | [14]; at 100.0 µM 89%

— PubChem BioAssay (NCI)
